# Screening results as filed in PubChem BioAssay.
# Rows were chosen to be rich in hits. Some 3.4% of all compounds tested hit in one or more screens of this group.
# TWEAK Fn14 block: inhibitors of TWEAK-Fn14 signaling, primary screen, luciferase reporter cells, uHTS; TWEAK-stimulated Fn14 reporter cells, luciferase luminescence, 8 h; inhibition, % at 10 µM; 360,000 tested, 2% active; in the data active means inhibition above about 50%
# TRPM1 prom inh: inhibitors of MITF-dependent TRPM1 promoter reporter, primary screen, cell-based, SK-MEL-5, single point, luciferase; SK-MEL-5 TRPM1 promoter luciferase, 24 h; inhibition, % at 12.5 µM; AID 488899, 2010; 330,000 tested, 0.83% active;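 active means mean inhibition across replicates of 60% or more, whatever share of single replicates reaches that level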
# HIF-2a block: HIF-2a reporter inhibitors, primary screen, luminescence, 786-0 RCC cells | 786-0 RCC cells HIF-2a reporter, luciferase luminescence, overnight | inhibition, % at 18.8 µM | 360,000 tested, 0.72% active;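 active means inhibition of the luminescence signal of 40% or more relative to plate controls, in a single-dose primary screen at 18.75 µM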
# TROY NFkB inh: inhibitors of TROY-driven NF-kB signaling, primary screen, Q293 LMP1-TROYcd cells, NF-kB luciferase, uHTS | 360,000 tested, 0.98% active | inhibition, % at 10 µM | Q293 LMP1-TROYcd NF-kB luciferase reporter, 4 h;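 active means compounds whose plate-normalised and pattern-corrected inhibition of the luciferase reporter signal at the single screening dose is 50% or more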
# EBV LMP1 NFkB: EBV LMP1-driven NF-kappaB luciferase reporter inhibitors, primary screen, cell-based, luminescence, single point | 350,000 tested, 0.69% active | inhibition, % at 12.5 µM | AID 504558, 2011 | LMP1-induced NF-kappaB luciferase reporter cells; in the data active means inhibition above about 41%;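 further: 0% = neutral control wells and 100% = reference inhibitor control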
# Shn3 inh set2: reduction of Shn3 3'UTR firefly luciferase signal, primary screen, Schnurri-3 inhibitor project, cell-based, Clone20 osteoblasts, set 2. Clone20 osteoblast Shn3 3'UTR firefly luciferase, 24 h. inhibition, % at 12.5 µM. 360,000 tested, 0.52% active. AID 588674, 2011;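 active means mean inhibition of at least 75% with every replicate also reaching 75%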;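 further: 0% = median of neutral control wells and 100% = pilot-screen positive control compound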
# Numbers without * were called inactive; nt = no result shown.
SMILES,TWEAK Fn14 block,TRPM1 prom inh,HIF-2a block,TROY NFkB inh,EBV LMP1 NFkB,Shn3 inh set2
CC(C)NC(=O)N(C)C[C@@H]1Oc2c(NC(=O)Nc3ccccc3)cccc2C(=O)N([C@H](C)CO)C[C@H]1C,-15,9,10,-9,-6,3
Cn1c(-c2ccccc2F)cc2onc(-c3ccccc3)c2c1=O,73*,6,-156,66*,-26,-46
CC(C)n1cnc2cc(NCc3ccccc3O)ccc21,6,-27,-90,28,-10,-21
Cc1[nH]c(=O)[nH]c(=O)c1C=CC(=O)NC(CO)CS(=O)Cc1ccccc1 (stereo unspecified),6,nt,15,-8,-15,-1
Cc1nc2ccccn2c1C(=O)/C=C/c1ccc(F)cc1,41,14,-123,7,3,-48
COc1ccc(/C=C(\NC(=O)c2ccccc2)C(=O)NCCN2CCOCC2)cc1,1,0,-5,-17,2,-44
COc1cc(/C=N/Nc2snc(SC)c2C#N)cc(OC)c1OC,92*,5,-48,nt,-13,13
Clc1ccc(-c2cn3ccccc3n2)cc1,60*,-16,-181,8,-10,-33
Cc1cnc(C(=O)OCC(=O)c2ccc(C)s2)cn1,5,4,1,-14,3,-7
CC(=O)c1cccc(NC(=O)CSc2ncc(C(=O)Nc3ccccc3)c(=O)n2C)c1,-11,64*,10,-8,-5,-12
COc1ccc(-c2nnc(SCC(=O)c3ccc(C)o3)o2)cc1,1,18,-32,-6,-11,-19
COc1ccccc1-c1cc(C(=O)N2CCOCC2)no1,7,-105,-182,-21,-15,-54
CN(CC(=O)Nc1ccc(F)c(F)c1F)C(=O)C1(c2ccccc2)CC1,-7,nt,23,-1,2,19
CCOC(=O)c1cc(-c2ccccc2)n(CC(=O)Nc2cccc(OC)c2)c1C,8,13,25,-15,53*,16
CN(C(=O)c1cccc(NC(=O)Cc2ccc(NC(=O)C3CCCN(C(=O)C4CCCC4)C3)cc2)c1)C1CCCCC1 (stereo unspecified),20,14,-4,23,2,4
COc1cccc(-c2ccc3ncnc(NCc4cccc(C)c4)c3c2)c1,63*,0,24,50*,13,9
COc1ccc(NC(=S)NNc2ccc(C(=O)O)cc2)cc1,58*,6,-7,19,-10,-13
N#CC(=C=[N-])c1nc2ccccc2nc1-[n+]1cccc(NC(=O)c2cccs2)c1,13,2,1,-12,4,nt
O=C(Nc1cccc(C(=O)O)c1)Nc1cccc2ccccc12,-23,9,-38,-42,-10,-3
COc1ccc(S(=O)(=O)N2CCC(C(=O)NC3CC3)CC2)cc1OC,-8,-8,0,-15,67*,-14
Cc1ccc(NC(=O)CN2C(=O)C3CCCCN3C(=O)c3ccccc32)cc1 (stereo unspecified),53*,3,9,nt,2,-11
CCCCN1C(=O)C(CC(=O)NCc2cccs2)CC(C(=O)N(CC)CC)=C1C (stereo unspecified),-1,nt,4,-6,-4,-16
O=C(N/N=C/c1cn(-c2cccs2)nc1-c1ccccc1)c1ccccc1Br,41,-22,-196,-29,-42,-34
CCN1CCN(c2nc3c(C)cccn3c(=O)c2C=C(C#N)C#N)CC1,4,-1,13,10,4,-2
CCCCn1c(NC(=O)c2ccc(Br)o2)c(S(=O)(=O)c2ccccc2)c2nc3ccccc3nc21,74*,10,-6,71*,7,10
COc1ccccc1NC(=O)N(Cc1cccs1)Cc1cc2cc3c(cc2[nH]c1=O)OCO3,67*,31,32,18,8,20
CCC(=O)Nc1ccc(-c2ccc(N3CCC(C)CC3)nn2)cc1,-10,-90,-217,25,-31,-19
Cc1c(/C(O)=C2\C(=O)C(=O)N(CCN(C)C)C2c2ccco2)cnn1-c1ccccc1 (stereo unspecified),42,-9,1,4,14,5
Oc1ccc(/C=N/NC(=S)Nc2cccnc2)c(O)c1O,50*,27,21,-17,-3,0
